Measured values as given in PubChem BioAssay (Tox21).
Results filed as inconclusive are left out. Where a call stands in place of a potency, no number is given. More than one record can exist for a structure, and the calls need not agree. Active and inactive are the calls of the source. Unless noted, calls come from the whole dose curve; as a rule, active = well fitted curve in the direction sought with a large enough effect in the repeat runs; inconclusive = weak or mixed curves; inactive = no such curve, though single readings can be large; an effect the other way counts as inactive or inconclusive.

Assays:
[1] = qHTS assay to identify small molecule antagonists of the glucocorticoid receptor (GR) signaling pathway - cell viability counter screen (AID 720693); note: nearly all actives have a fitted effect of over 55% in size
[2] = qHTS assay for identifying genotoxic compounds that show differential cytotoxicity against isogenic chicken DT40 cell lines with known DNA damage response pathways - wild type cell line (AID 743012); note: nearly all actives have a fitted effect of over 60% in size; note: potency is the fitted concentration of half-maximal effect
Method in brief: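 First, wild type DT40 cells were plated at 300 per well and equilibrated about 0.5 h at 37 C/5% CO2. Next, compounds in DMSO were added and exposure lasted 40 h. Finally, CellTiter-Glo was added for 30 min at room temperature and luminescence recorded.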

[3] = qHTS assay for identifying genotoxic compounds that show differential cytotoxicity against isogenic chicken DT40 cell lines with known DNA damage response pathways - Rev3 mutant cell line (AID 743014); note: nearly all actives have a fitted effect of over 55% in size; note: potency is the fitted concentration of half-maximal effect
[4] = qHTS assay for identifying genotoxic compounds that show differential cytotoxicity against isogenic chicken DT40 cell lines with known DNA damage response pathways - Rad54/Ku70 mutant cell line (AID 743015); note: nearly all actives have a fitted effect of over 60% in size; note: potency is the fitted concentration of half-maximal effect
[5] = qHTS assay to identify small molecule antagonists of the androgen receptor (AR) signaling pathway - cell viability counter screen (AID 743033; note: nearly all actives have a fitted effect of over 45% in size)
[6] = qHTS assay to identify small molecule antagonists of the androgen receptor (AR) signaling pathway using the MDA cell line - cell viability counter screen (AID 743041; note: nearly all actives have a fitted effect of over 45% in size)
Method in brief: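 MDA-kb2 AR-luc cells (MMTV-luciferase, AR/GR responsive) treated with compounds plus R1881 agonist for 16 h at 37C. CellTiter-Fluor added at 15.5 h; fluorescence read after 30 min in the same wells.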

[7] = biological target: Androgen receptor (Homo sapiens) (UniProt P10275); assay: qHTS assay to identify small molecule antagonists of the androgen receptor (AR) signaling pathway (AID 743035; active = well fitted inhibition curve with a large enough effect in the signal ratio in the repeat runs, not every such curve was filed as active; the % refers to the signal ratio)
Chain of Androgen receptor (Homo sapiens) (P10275 whole entry, looked up): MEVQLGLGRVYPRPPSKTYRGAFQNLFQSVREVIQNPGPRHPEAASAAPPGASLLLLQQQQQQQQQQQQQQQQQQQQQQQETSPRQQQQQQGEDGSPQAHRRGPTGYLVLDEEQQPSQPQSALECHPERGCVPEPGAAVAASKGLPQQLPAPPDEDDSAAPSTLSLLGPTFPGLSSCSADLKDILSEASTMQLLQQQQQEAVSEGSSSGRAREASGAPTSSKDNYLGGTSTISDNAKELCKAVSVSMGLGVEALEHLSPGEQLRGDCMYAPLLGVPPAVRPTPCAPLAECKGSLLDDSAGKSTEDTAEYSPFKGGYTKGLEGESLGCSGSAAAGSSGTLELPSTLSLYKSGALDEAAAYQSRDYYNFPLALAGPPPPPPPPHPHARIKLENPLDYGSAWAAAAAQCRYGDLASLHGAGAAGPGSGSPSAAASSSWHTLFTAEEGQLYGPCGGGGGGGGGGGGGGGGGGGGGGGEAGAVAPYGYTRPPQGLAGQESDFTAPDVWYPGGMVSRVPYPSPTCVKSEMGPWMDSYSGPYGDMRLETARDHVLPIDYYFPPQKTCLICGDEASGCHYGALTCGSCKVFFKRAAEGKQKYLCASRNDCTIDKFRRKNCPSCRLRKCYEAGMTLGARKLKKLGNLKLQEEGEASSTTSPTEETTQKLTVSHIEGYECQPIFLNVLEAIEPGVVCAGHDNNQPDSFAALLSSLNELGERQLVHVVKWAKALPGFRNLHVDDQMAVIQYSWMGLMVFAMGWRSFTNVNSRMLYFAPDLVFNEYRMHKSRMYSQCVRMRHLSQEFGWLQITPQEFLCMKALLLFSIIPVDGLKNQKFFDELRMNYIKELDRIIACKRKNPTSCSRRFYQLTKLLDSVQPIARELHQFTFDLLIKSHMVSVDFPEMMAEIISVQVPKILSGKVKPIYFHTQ
Method in brief: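 Beta-lactamase FRET read (2 h RT incubation with LiveBLAzer B/G) following 16 h of compound plus R1881 treatment of AR-UAS-bla HEK293 cells, which had been pre-incubated 4 h at 37C.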

[8] = biological target: Androgen receptor (Homo sapiens) (UniProt P10275); assay: qHTS assay to identify small molecule agonists of the androgen receptor (AR) signaling pathway (AID 743036; active = well fitted activation curve with a large enough effect in the signal ratio in the repeat runs, with a control signal flat, not every such curve was filed as active; the % refers to the signal ratio)
Method in brief: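 In this Tox21 qHTS, 2,000 HEK293 AR-bla cells per well were incubated with compounds for 16 h at 37C and 5% CO2. Fluorescence intensity was recorded 2 h after adding LiveBLAzer B/G FRET substrate at room temperature.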

[9] = biological target: Androgen receptor (Homo sapiens) (UniProt P10275); assay: qHTS assay to identify small molecule agonists of the androgen receptor (AR) signaling pathway using the MDA cell line (AID 743040; note: nearly all actives have a fitted effect of over 20% in size)
Method in brief: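 MDA-kb2 breast carcinoma cells carrying MMTV-luciferase (responsive to AR and GR), plated 5 h then treated 16 h with compounds at 37C, 0% CO2. Read-out was ONE-Glo luminescence after 30 min at room temperature.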

[10] = biological target: Androgen receptor (Homo sapiens) (UniProt P10275); assay: qHTS assay to identify small molecule antagonists of the androgen receptor (AR) signaling pathway using the MDA cell line (AID 743042; note: nearly all actives have a fitted effect of over 55% in size)
Method in brief: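 MDA-kb2 breast carcinoma cells carrying MMTV-luciferase (AR/GR responsive) were co-treated with compounds and the agonist R1881 for 16 h at 37C. Inhibition read as ONE-Glo luminescence; CellTiter-Fluor fluorescence measured in parallel for cytotoxicity.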

Structure (SMILES)	Potency [1]	Potency [2]	Potency [3]	Potency [4]	Potency [5]	Potency [6]	Potency [7]	Potency [8]	Potency [9]	Potency [10]
O=C1N=C2SCCN2C(=O)C1Cc1ccc(Cl)cc1 (stereo unspecified)	inactive	inactive	inactive	inactive	inactive	inactive	–	–	–	–
COC(=O)CC[C@H](N)C(=O)O	inactive	inactive	inactive	inactive	inactive	inactive	–	–	–	–
CO[C@H]1[C@@H](O)[C@H](N)[C@@H](O[C@H]2O[C@H]([C@H](C)N)CC[C@H]2N)[C@H](O)[C@@H]1N(C)C(=O)CN	inactive	inactive	inactive	inactive	inactive	inactive	–	–	–	–
O=P(O)(O)C(Sc1ccc(Cl)cc1)P(=O)(O)O	inactive	inactive	inactive	inactive	inactive	inactive	–	–	–	–
O=P(O)(O)OC[C@H](O)CO	inactive	inactive	inactive	inactive	inactive	inactive	–	–	–	–
CC1C(=O)CC2C3(C)CCC2(C(C)C(=O)O)C(=O)C13 (stereo unspecified)	inactive	inactive	inactive	inactive	inactive	inactive	–	–	–	–
CCN1C(=O)NC(c2ccccc2)C1=O (stereo unspecified)	inactive	inactive	inactive	inactive	inactive	inactive	–	–	–	–
Nc1nc2[nH]cc(CCc3ccc(C(=O)N[C@@H](CCC(=O)O)C(=O)O)cc3)c2c(=O)[nH]1	inactive	26.6 nM (active)	11.9 nM (active)	10.6 nM (active)	inactive	inactive	–	–	–	–
COCC1=C(C(=O)OC(C)OC(=O)OC(C)C)N2C(=O)[C@@H](NC(=O)/C(=N\OC)c3csc(N)n3)[C@H]2SC1 (stereo partly specified)	inactive	1.68 µM (active) and inactive	2.37 µM (active) and inactive	1.06 µM (active) and inactive	inactive	inactive	–	–	–	–
CC(CC(c1ccccc1)c1ccccc1)NC(C)(C)C (stereo unspecified)	inactive	10600 nM (active)	23700 nM (active)	29800 nM (active)	inactive	inactive	–	–	–	–
CC1CCC(NC(=O)N(CCCl)N=O)CC1 (stereo unspecified)	inactive	inactive	inactive	inactive	inactive	inactive	–	–	–	–
CO/N=C(\C(=O)N[C@@H]1C(=O)N2C(C(=O)O)=C(CSc3nnnn3C)CS[C@H]12)c1csc(N)n1	inactive	inactive	inactive	inactive	inactive	inactive	–	–	–	–
C/C=C(/CC[C@@H](C)[C@H]1CC[C@H]2C3=CC[C@H]4[C@H](C)[C@@H](O)CC[C@]4(C)[C@H]3CC[C@]12C)C(C)C	inactive	inactive	inactive	inactive	inactive	inactive	–	–	–	–
CC(=O)Oc1c(C)cc(OCC(O)CNC(C)C)c(C)c1C (stereo unspecified)	inactive	inactive	inactive	inactive	inactive	inactive	–	–	–	–
O=C(O)c1nc(=O)[nH]c(=O)[nH]1	inactive	inactive	inactive	inactive	–	inactive	inactive	inactive	inactive	inactive
COC1=C(C(=O)O)N2C(=O)[C@@H](NC(=O)[C@H](N)C3=CCC=CC3)[C@H]2SC1	inactive	inactive	inactive	inactive	inactive	inactive	–	–	–	–
CC(=O)N[C@@H](CC(=O)N[C@@H](CCC(=O)O)C(=O)O)C(=O)O	inactive	inactive	inactive	inactive	inactive	inactive	–	–	–	–
O=[n+]1ccn([O-])c2ccccc21	inactive	inactive	inactive	inactive	inactive	inactive	–	–	–	–
O=S(O)CNc1ccc(S(=O)(=O)c2ccc(NCS(=O)O)cc2)cc1	inactive	inactive	inactive	inactive	inactive	inactive	–	–	–	–
CCCCCCCCCCCCCCCC(=O)O[C@@H]1[C@@H](O)[C@@H](O)[C@@H]([C@H](NC(=O)[C@@H]2C[C@@H](CCC)CN2C)[C@H](C)Cl)O[C@@H]1SC	inactive	inactive	inactive	inactive	inactive	inactive	–	–	–	–
CC1(C)S[C@@H]2[C@H](NC(=O)[C@H](N)c3ccccc3)C(=O)N2[C@H]1C(=O)OCOC(=O)[C@@H]1N2C(=O)C[C@H]2S(=O)(=O)C1(C)C	inactive	inactive	inactive	inactive	inactive	inactive	–	–	–	–
O=C(O)c1cc(O)c2c(c1)[O][Bi][O]2	inactive	inactive	inactive	inactive	inactive	inactive	–	–	–	–
O=C(O)COc1ccc(CCNS(=O)(=O)c2ccccc2)s1	inactive	inactive	inactive	inactive	inactive	inactive	–	–	–	–
